Common to all, as to assay: PBM; 200 nM protein, PBS
What all share (settings): dsDNA, one strand shown

The target of test [1] is CRX (Homo sapiens, UniProt O43186 26-111).
The target of test [2] is CRX (Homo sapiens, UniProt O43186 26-111, E42D).
The target in another test is PITX2 (Homo sapiens, UniProt Q99697 72-157).
In test [3] the target is CRX (Homo sapiens, UniProt O43186 26-111, R41L).
Test [4] concerns the target VAX1 (Homo sapiens, UniProt Q5SQQ9 86-172).
For test [5], the target named is VAX1 (Homo sapiens, UniProt Q5SQQ9 86-172, T142I).
In test [6] the target is VAX1 (Homo sapiens, UniProt Q5SQQ9 86-172, K157R).
Chain of VAX1 (Homo sapiens, UniProt Q5SQQ9 86-172, K157R) (Q5SQQ9 86-172 K157R): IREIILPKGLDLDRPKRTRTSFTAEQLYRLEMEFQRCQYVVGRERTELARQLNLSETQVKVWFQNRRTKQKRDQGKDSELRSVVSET

Chain of CRX (Homo sapiens, UniProt O43186 26-111) (O43186 26-111): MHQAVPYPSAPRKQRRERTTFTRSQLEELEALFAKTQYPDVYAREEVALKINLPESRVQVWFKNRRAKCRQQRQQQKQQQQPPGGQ
Chain of CRX (Homo sapiens, UniProt O43186 26-111, E42D) (O43186 26-111 E42D): as the sequence (O43186 26-111) above, with E17D counted along it
Chain of CRX (Homo sapiens, UniProt O43186 26-111, R41L) (O43186 26-111 R41L): as the sequence (O43186 26-111) above, with R16L counted along it
Chain of VAX1 (Homo sapiens, UniProt Q5SQQ9 86-172) (Q5SQQ9 86-172): as the sequence (Q5SQQ9 86-172 K157R) above, with R72K counted along it
Chain of VAX1 (Homo sapiens, UniProt Q5SQQ9 86-172, T142I) (Q5SQQ9 86-172 T142I): as the sequence (Q5SQQ9 86-172 K157R) above, with T57I, R72K counted along it

With AGATTATC, the binding signal with CRX [1] is 13.2 upbm affinity estimate (log intensity, higher = more binding, comparable within an allelic series); with CRX [2], 13.1 upbm affinity estimate (log intensity, higher = more binding, comparable within an allelic series); with PITX2, 12.5 upbm affinity estimate (log intensity, higher = more binding, comparable within an allelic series); with CRX [3], 13.2 upbm affinity estimate (log intensity, higher = more binding, comparable within an allelic series).

With AGGATTAC, the binding signal was 13.1 upbm affinity estimate (log intensity, higher = more binding, comparable within an allelic series) with CRX [1]; 13 upbm affinity estimate (log intensity, higher = more binding, comparable within an allelic series) with CRX [2]; 12.9 upbm affinity estimate (log intensity, higher = more binding, comparable within an allelic series) with PITX2; 13 upbm affinity estimate (log intensity, higher = more binding, comparable within an allelic series) with CRX [3].

CCGGATTA: the binding signal with CRX [1] was 13.5 upbm affinity estimate (log intensity, higher = more binding, comparable within an allelic series); in the test with CRX [2], 13.6 upbm affinity estimate (log intensity, higher = more binding, comparable within an allelic series); with PITX2, 13.1 upbm affinity estimate (log intensity, higher = more binding, comparable within an allelic series); with CRX [3] it was 13.5 upbm affinity estimate (log intensity, higher = more binding, comparable within an allelic series).

Regarding ACGGATTA, the binding signal is 13.5 upbm affinity estimate (log intensity, higher = more binding, comparable within an allelic series) in the test with CRX [1]; 13.5 upbm affinity estimate (log intensity, higher = more binding, comparable within an allelic series) with CRX [2]; 13.1 upbm affinity estimate (log intensity, higher = more binding, comparable within an allelic series) with PITX2; 13.5 upbm affinity estimate (log intensity, higher = more binding, comparable within an allelic series) with CRX [3].

In the case of GACAACCA, the binding signal with CRX [1] is 8.34 upbm affinity estimate (log intensity, higher = more binding, comparable within an allelic series); with CRX [2], 8.18 upbm affinity estimate (log intensity, higher = more binding, comparable within an allelic series); in the test with PITX2 it was 7.92 upbm affinity estimate (log intensity, higher = more binding, comparable within an allelic series); with CRX [3], 8.21 upbm affinity estimate (log intensity, higher = more binding, comparable within an allelic series).

CTAATCCC: the binding signal was 13.5 upbm affinity estimate (log intensity, higher = more binding, comparable within an allelic series) with CRX [1]; 13.6 upbm affinity estimate (log intensity, higher = more binding, comparable within an allelic series) with CRX [2]; 13.4 upbm affinity estimate (log intensity, higher = more binding, comparable within an allelic series) in the test with PITX2; 13.4 upbm affinity estimate (log intensity, higher = more binding, comparable within an allelic series) with CRX [3].

On to AGATTAAG, for which the binding signal with CRX [1] was 13.1 upbm affinity estimate (log intensity, higher = more binding, comparable within an allelic series); with CRX [2] it was 13 upbm affinity estimate (log intensity, higher = more binding, comparable within an allelic series); with PITX2 it was 12.6 upbm affinity estimate (log intensity, higher = more binding, comparable within an allelic series); in the test with CRX [3], 12.6 upbm affinity estimate (log intensity, higher = more binding, comparable within an allelic series).

Consider CCGGTGCG, for which the binding signal in the test with CRX [1] is 8.15 upbm affinity estimate (log intensity, higher = more binding, comparable within an allelic series); with CRX [2] it was 8.24 upbm affinity estimate (log intensity, higher = more binding, comparable within an allelic series); with VAX1 [4], 7.06 upbm affinity estimate (log intensity, higher = more binding, comparable within an allelic series); in the test with VAX1 [5], 7.11 upbm affinity estimate (log intensity, higher = more binding, comparable within an allelic series); with CRX [3] it was 8.27 upbm affinity estimate (log intensity, higher = more binding, comparable within an allelic series); with VAX1 [6], 7.12 upbm affinity estimate (log intensity, higher = more binding, comparable within an allelic series).

As to GCGGATTA, the binding signal with CRX [1] is 13.6 upbm affinity estimate (log intensity, higher = more binding, comparable within an allelic series); in the test with CRX [2], 13.7 upbm affinity estimate (log intensity, higher = more binding, comparable within an allelic series); with PITX2, 13.3 upbm affinity estimate (log intensity, higher = more binding, comparable within an allelic series); in the test with CRX [3], 13.6 upbm affinity estimate (log intensity, higher = more binding, comparable within an allelic series).

In the case of CCTAATCC, the binding signal with CRX [1] was 13.5 upbm affinity estimate (log intensity, higher = more binding, comparable within an allelic series); in the test with CRX [2], 13.6 upbm affinity estimate (log intensity, higher = more binding, comparable within an allelic series); with PITX2 it was 13.3 upbm affinity estimate (log intensity, higher = more binding, comparable within an allelic series); in the test with CRX [3] it was 13.2 upbm affinity estimate (log intensity, higher = more binding, comparable within an allelic series).

Regarding GGGATTAC, the binding signal with CRX [1] is 13.2 upbm affinity estimate (log intensity, higher = more binding, comparable within an allelic series); with CRX [2], 13.2 upbm affinity estimate (log intensity, higher = more binding, comparable within an allelic series); in the test with PITX2, 13.1 upbm affinity estimate (log intensity, higher = more binding, comparable within an allelic series); in the test with CRX [3], 13.2 upbm affinity estimate (log intensity, higher = more binding, comparable within an allelic series).

With ATAATCCC, the binding signal in the test with CRX [1] is 13.5 upbm affinity estimate (log intensity, higher = more binding, comparable within an allelic series); with CRX [2], 13.7 upbm affinity estimate (log intensity, higher = more binding, comparable within an allelic series); in the test with PITX2, 13.2 upbm affinity estimate (log intensity, higher = more binding, comparable within an allelic series); with CRX [3], 13.7 upbm affinity estimate (log intensity, higher = more binding, comparable within an allelic series).

For the sequence GCGCACGC, the binding signal was 8.22 upbm affinity estimate (log intensity, higher = more binding, comparable within an allelic series) with CRX [1]; 8.37 upbm affinity estimate (log intensity, higher = more binding, comparable within an allelic series) in the test with CRX [2]; 7.91 upbm affinity estimate (log intensity, higher = more binding, comparable within an allelic series) with PITX2; 8.29 upbm affinity estimate (log intensity, higher = more binding, comparable within an allelic series) with CRX [3].

Take GAAGATTA: the binding signal with CRX [1] is 12.8 upbm affinity estimate (log intensity, higher = more binding, comparable within an allelic series); in the test with CRX [2], 12.8 upbm affinity estimate (log intensity, higher = more binding, comparable within an allelic series); in the test with PITX2, 12.4 upbm affinity estimate (log intensity, higher = more binding, comparable within an allelic series); in the test with CRX [3], 12.5 upbm affinity estimate (log intensity, higher = more binding, comparable within an allelic series).

As for TAATCTCA, the binding signal in the test with CRX [1] was 12.7 upbm affinity estimate (log intensity, higher = more binding, comparable within an allelic series); in the test with CRX [2] it was 12.7 upbm affinity estimate (log intensity, higher = more binding, comparable within an allelic series); in the test with PITX2 it was 12.4 upbm affinity estimate (log intensity, higher = more binding, comparable within an allelic series); in the test with CRX [3] it was 12.4 upbm affinity estimate (log intensity, higher = more binding, comparable within an allelic series).

Consider CTAATCCA, for which the binding signal in the test with CRX [1] is 13.3 upbm affinity estimate (log intensity, higher = more binding, comparable within an allelic series); with CRX [2], 13.3 upbm affinity estimate (log intensity, higher = more binding, comparable within an allelic series); in the test with PITX2 it was 13.2 upbm affinity estimate (log intensity, higher = more binding, comparable within an allelic series); in the test with CRX [3] it was 13 upbm affinity estimate (log intensity, higher = more binding, comparable within an allelic series).

As to CTTAATCC, the binding signal in the test with CRX [1] was 13.7 upbm affinity estimate (log intensity, higher = more binding, comparable within an allelic series); with CRX [2], 13.8 upbm affinity estimate (log intensity, higher = more binding, comparable within an allelic series); with PITX2, 13.5 upbm affinity estimate (log intensity, higher = more binding, comparable within an allelic series); with CRX [3] it was 13.5 upbm affinity estimate (log intensity, higher = more binding, comparable within an allelic series).

As to GAGGATTA, the binding signal is 13.5 upbm affinity estimate (log intensity, higher = more binding, comparable within an allelic series) in the test with CRX [1]; 13.6 upbm affinity estimate (log intensity, higher = more binding, comparable within an allelic series) in the test with CRX [2]; 13.1 upbm affinity estimate (log intensity, higher = more binding, comparable within an allelic series) with PITX2; 13.4 upbm affinity estimate (log intensity, higher = more binding, comparable within an allelic series) with CRX [3].

For the origin of these results see publication PMC11006913.
